In PubChem BioAssay AID504444 (National Center for Advancing Translational Sciences (NCATS), 2011):
Screen size: about 360,000 compounds; about 7,500 (2.1%) were called active. Another 20% or so got no clear call; they are omitted. Calls come from the whole dose curve; as a rule, active = well fitted inhibition curve with a large enough effect; inconclusive = small, poorly fitted or top-dose-only effect, or effect the other way; inactive = flat fitted curve, though single readings scatter. Shown is part of a subset that was picked to be rich in actives.

experiment: Nrf2 qHTS screen for inhibitors; settings: A549 ARE-Fluc reporter, luciferase luminescence, 18-24 h; series mostly up to 46 µM; note: nearly all actives have a fitted effect of over 60% in size
In short: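 In this cell-based qHTS, ARE-driven firefly luciferase in A549 cells reports Nrf2 activity; the luminescent signal after BugLite lysis is the measured value, with a prior CellTiter-Fluor read for cell health.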
% is set by controls: 0 for no effect and ±100 for the full control effect; potency is the fitted concentration of half-maximal effect.

Potency, inactive:
CCCCN(C(=O)CSCc1ccc(C)cc1)c1c(N)n(Cc2ccccc2)c(=O)[nH]c1=O
O=S(=O)(c1ccc(SCc2ccc(Br)cc2)nc1)N1CCOCC1
CC(C)NC(=O)Nc1cccc2c1O[C@H](CN(C)S(=O)(=O)c1cccs1)[C@@H](C)CN([C@H](C)CO)C2=O
CCOC(=O)Cc1csc(SCC(=O)Nc2ccc(C)cc2F)n1
COc1ccccc1-c1noc(CSc2nnc(-c3ccccc3)n2-c2ccc(C)c(C)c2)n1
O=S(=O)(c1ccccc1)N1CCc2ccccc21
Cc1nc2ccc(S(=O)(=O)N(CC(=O)Nc3ccc(F)cc3)Cc3ccccc3)cc2s1
CSc1ncc(Cl)c(C(=O)Nc2ccc(S(=O)(=O)N3CCCC(C)C3)cc2)n1 (configuration not stated)
COc1ccc(S(=O)(=O)N/N=C\c2ccc(OC)c(COc3ccc(C)cc3[N+](=O)[O-])c2)cc1
CCC(=O)Nc1ccc2nc(SCC(=O)N3CCc4ccccc43)sc2c1
CN(Cc1ccccc1)C(=O)c1ccc(COc2ccccc2)cc1
CCOC(=O)c1ccccc1NC(=O)CSc1nc2c(sc(=S)n2CC)c(=O)[nH]1
Cc1ccc(C)c(N2CCN(C(=O)Cn3ncc4c(=O)oc5ccc(C)cc5c43)CC2)c1
O=C(/C=C/c1ccc(F)cc1)Nc1cccc(S(=O)(=O)Nc2cccc(C(F)(F)F)c2)c1
CCN(CC)S(=O)(=O)c1ccc(CNC(=O)CN2C(=O)NC3(CCc4ccccc43)C2=O)cc1 (configuration not stated)
COc1ccc(-c2ccc3c(c2)C2CC3CCN2CCC#N)cc1 (configuration not stated)
Cn1c(=O)n(C)c2cc(NS(=O)(=O)c3ccc(F)cc3)ccc21
CCOc1cc(N2CCOCC2)c(OCC)cc1NC(=O)COc1cccc(Cl)c1
O=C(c1ccc2c(c1)N(Cc1ccccc1)C(=O)c1ccccc1S2(=O)=O)N1CCCC1
CCc1ccc(OCCCn2c(CCCNC(=O)C3CCCCC3)nc3ccccc32)cc1
Cc1ccc(Nc2c(-c3ccc(N(C)C)cc3)nc3nc[nH]n23)cc1
O=C1N(Cc2ccccc2)c2ccc(Cl)cc2C1(O)c1c[nH]c2ccccc12 (configuration not stated)
CC1CCCN(C(=O)Cn2c(=O)oc3cc(S(=O)(=O)N4CCCCC4C)ccc32)C1 (configuration not stated)
CCS(=O)(=O)c1nc(S(=O)(=O)c2ccc(C)cc2)c(NCc2ccc(Cl)cc2)s1
Cc1ccccc1N1CC(C(=O)Nc2ccc(S(=O)(=O)N3CCCC3)cc2)CC1=O (configuration not stated)
CC(C)(C)c1ccc(S(=O)(=O)Nc2ccc(O)c(Sc3nc4ccccc4s3)c2)cc1
O=C(Nc1ccc(OC(F)(F)F)cc1)C1CCCN(S(=O)(=O)c2ccc(Br)s2)C1 (configuration not stated)
CN(C)C(=S)N=c1ssc(=S)n1Cc1ccco1
CCCSc1ccc([C@H]2N[C@@](Cc3ccccc3)(C(=O)OC)[C@H]3C(=O)N(C)C(=O)[C@@H]23)cc1
CCC(C(=O)Nc1cc(OC)ccc1OC)n1c(=O)c(C(F)(F)F)nc2ccccc21 (configuration not stated)
CCCCNc1nc2c(c(=O)[nH]c(=O)n2C)n1CCOc1ccccc1
O=C1c2ccccc2[C@@H]2C[C@@H](O)[C@H](Nc3ccccc3Cl)CCN12
CCN(C[C@H]1N[C@@](CC)(C(=O)OC)[C@H]2C(=O)N(Cc3ccccc3)C(=O)[C@@H]12)S(=O)(=O)c1ccccc1
CCCS(=O)(=O)N1CCC(n2c(C(F)(F)F)nc3cccnc32)CC1
Cc1c(C(=O)Nc2cccc(S(=O)(=O)N3CCOCC3)c2)oc2ccccc12
Cc1c(CN2CC[C@@H](N3CCN(c4ccccn4)CC3)[C@H](O)C2)[nH]c2ccc(F)cc12
N#CCc1c[nH]c2ccc([N+](=O)[O-])cc12
O=C1N[C@@H](c2ccccc2)COC(=O)[C@H](Cc2ccc(F)cc2)C/C=C\C[C@@H]1CC(=O)N(CCO)Cc1ccccc1
CN(C)C(=O)c1coc2nc3ccccc3nc12
COc1cccc(/C=N/NC(=O)c2[nH]nc3c2CCc2ccccc2-3)c1O
CCOc1ccc(NC(=O)CCC(=O)N2CC(C)Oc3ccc(C)cc32)cc1 (configuration not stated)
CCCCN(C(=O)c1cccc(N2C(=O)c3ccccc3C2=O)c1)c1c(N)n(CCCC)c(=O)[nH]c1=O
N#CN1CCC(NS(=O)(=O)c2cccc(F)c2)C1 (configuration not stated)
O=C(Nc1cccc(Cl)c1)OCc1ccccn1
CN(CC(=O)Nc1ccc(Cl)cc1)CC(=O)Nc1cccc2ccccc12
COC(=O)C(C)Sc1nc2c(c(=O)n(C)c(=O)n2C)n1Cc1cccc(C)c1 (configuration not stated)
CC(C)(C)OC(=O)C[C@H]1C/C=C\C[C@@H](CC(=O)N[C@H](CO)Cc2ccccc2)C(=O)NC[C@@H](c2ccccc2)OC1=O
CC1CCCCN1S(=O)(=O)c1ccc(S(=O)(=O)N(CC(=O)Nc2ccccc2)Cc2cccs2)cc1 (configuration not stated)
CCNC(=O)c1ccc(OCC(=O)Nc2ccc(F)cc2)c(OC)c1
O=C(O)c1ccc(CSc2nc3cccnc3n2Cc2cccc(F)c2)cc1
O=c1[nH]c(=O)c2nc3ccccc3nc2[nH]1
Cc1cc(Cl)ccc1OCC(=O)N(Cc1ccc(N(C)C)cc1)C1CCS(=O)(=O)C1 (configuration not stated)
O=C(Nc1ccc(N2CCOCC2)cc1)c1cccc(S(=O)(=O)N2CCOCC2)c1
CNC(=O)c1ccsc1NC(=O)c1ccc(S(=O)(=O)N2CCOCC2)cc1
Cc1sc2ncn(CC(=O)N3CCN(c4ccc(F)cc4)CC3)c(=O)c2c1S(=O)(=O)N1CCN(c2ncccn2)CC1
COc1ccc(C(=O)NCc2ccc(Cl)cc2)cc1S(=O)(=O)N1CCCC1
O=C(c1c(F)cccc1F)N1CCN(S(=O)(=O)c2ccc3c(c2)OCCO3)CC1
C[C@H](O)[C@@H]1C(=O)N2CCc3ccc(N4CCOCC4)cc3[C@@H]2C[C@@H]1N(C)C(=O)C(C)(C)C
Cc1ccc(S(=O)(=O)NCC2CCC(C(=O)N3CCOCC3)CC2)cc1 (configuration not stated)
O=C1c2ccccc2C(=O)C1c1ccccc1F
CCOc1ccc(NC(=S)N2CCC(NC(=O)c3ccccc3)CC2)cc1
Cc1ccc(NC(=O)C2CC2)cc1S(=O)(=O)N1CCOCC1
C#CCOc1ccc(C2CC(=O)Nc3c2c(C)nn3-c2nc(C)cc(C)n2)cc1 (configuration not stated)
COc1ccc(NS(=O)(=O)c2cccc(C(=O)NCCc3ccc(S(N)(=O)=O)cc3)c2)cc1
CN(C)c1nc(N)nc(CSc2ccccn2)n1
O=C(NCc1ccc2c(c1)OCO2)c1cc([N+](=O)[O-])ccc1N1CCOCC1
CCOc1ccc(C(=O)/C=C/c2cn(CC(O)CN3CCCCCC3)c3ccccc23)cc1 (configuration not stated)
Cc1ccc(C)n1-c1nnc(N2CCC(C(=O)NCc3ccc(F)cc3)CC2)s1
CC(=O)Nc1ccc(C(=O)CSc2nc3ccc(C)cc3[nH]2)cc1
C=CCSc1nc2ccccc2[nH]1
c1ccc(Cn2nnc3c(N4CCCCC4)ncnc32)cc1
Cc1cccc(N2CCN(C(=O)c3oc(=O)c4ccccc4c3-c3ccccc3)CC2)c1C
COc1cccc(NS(=O)(=O)c2ccc(-c3coc(C)n3)cc2)c1
Cn1c(=O)c2c(nc(NCCc3ccccc3)n2Cc2ccccc2Br)n(C)c1=O
Cc1cccc(NC(=O)c2cccnc2Cl)n1
C=CCn1c(=N)n(CC(O)COc2ccc(OC)cc2)c2ccccc21 (configuration not stated)

Potency, active:
Cc1c(C(=O)N2CCCC2)oc2c1-c1nn(CC(=O)NCc3ccc(OC(C)C)cc3)cc1CC2 20.6 µM
NS(=O)(=O)c1ccc(CCNc2nc(C(F)(F)F)nc3ccccc23)cc1 23.1 µM
CCCOc1ccc(C(=O)Nc2ccc3oc(-c4cccc(Cl)c4Cl)nc3c2)cc1 5.8 µM
Oc1c(CN2CCCC2)cc(COCc2ccccc2)c2cccnc12 16.4 µM
Cc1cc2c(cc1C)C(c1cccc(OC(C)C)c1)CC(=O)N2 (configuration not stated) 16.4 µM
CC(=NNC(=S)N1CCCCCC1)c1ccccn1 1.16 µM
CC(=O)Nc1cccc(-c2nc3ccccc3s2)c1C 7.31 µM
CCOc1ccc(Nc2nc3c(S(=O)(=O)c4cccc(Cl)c4)nnn3c3ccsc23)cc1 14.6 µM
O=C(OCCOc1ccccc1Cl)c1cc(S(=O)(=O)N2CCCCC2)ccc1N1CCOCC1 6.51 µM
COCCn1c(SCC(=O)Nc2ccccc2F)nc2c(c1=O)SCC2 4.11 µM
Cc1ccc2ccc3c(c2n1)NS(=O)(=O)c1ccccc1-3 20.6 µM
Cc1nn(Cc2ccc(F)cc2)c(C)c1NC(=O)c1noc2c1CCc1ccccc1-2 20.6 µM
C=CCC[C@@H](Cc1ccc(F)cc1)C(=O)OC[C@H](Cc1c[nH]c2ccccc12)NC(=O)[C@@H](CC=C)CC(=O)N(CCO)Cc1ccccc1 20.6 µM
COc1ccc(C(=O)C[n+]2ccc(N)c(C)c2C)cc1 5.8 µM
COc1cccc(Cn2c(SCc3ccc(C(=O)N4CCCCC4)cc3)nc3ccncc32)c1 18.4 µM
N#CC(C#N)=CN=c1ccn(Cc2ccc(Cl)cc2Cl)cc1 1.84 µM
CCc1nn(CCCN2CCN(c3cccc(Cl)c3)CC2)c(=O)n1CCOc1ccccc1 16.4 µM
COc1ccc(NC(=O)NC(C)c2c(-n3cccc3)sc(C)c2C)cc1OC (configuration not stated) 20.6 µM
Cc1cccc(N=C2NC(=O)/C(=C/c3cn(C)c4ccccc34)S2)c1 14.6 µM
COc1ccccc1C(=O)Nc1ccc(OCc2nnc3c4ccccc4c(C)nn23)cc1 9.2 µM

Activity change, negative = inhibition, inactive:
CCC(=O)N1CCc2cc(Br)cc(S(=O)(=O)CCC(=O)NCCc3ccc(OC)c(OC)c3)c21 5.45% [at 9.27 µM]
